For 4 molecules, activity (protection/inhibition) results are on record in PubChem BioAssay AID651871 (Sanford-Burnham Center for Chemical Genomics, 2012).

“And” between values parts separate entries of the source, which are not always exact repeats. Equal entries are not always repeated.

For this test, the system named is HL-1. Description: protection of cardiomyocytes from stress damage, SAR follow-up, cell-based, panel, H9c2 and HL-1, ATP luminescence, set 2 (AID 651871).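 Also: cells exposed to stressor for 2 h before ATP readout; reference of the scale not given here.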 The settings on record: H9c2/HL-1 cardiomyocytes, H2O2 oxidative stress; with H2O2, run 3, at 79 µM (top of the series).
`COc1ccc2c(c1OC)C(=O)N1c3ccccc3C(=O)N(Cc3cccc(Cl)c3Cl)C21` (centres undefined): the activity (protection/inhibition) is 5.43% and -7.46% and 6.3%.
Next, `CCOC(=O)c1cccc(NC(=O)CNC(=O)c2cc(-c3cc(OC)c(OC)c(OC)c3)nc3ccccc23)c1`: 48.4%; `COc1ccc2nc(-c3cc(OC)c(OC)c(OC)c3)cc(C(=O)NCC(=O)Nc3ccc(C(C)=O)cc3)c2c1`: 19.5% and 32.9%; `COc1cc(-c2cc(C(=O)Nc3cccc(C(=O)NCc4ccccc4)c3)c3ccccc3n2)cc(OC)c1OC`: 14.7%.
